{
  "source": "the supplement of paper PMC11732987",
  "about": "“Enantioselective OTUD7B fragment discovery through chemoproteomics screening and high-throughput optimisation” (Communications Chemistry, 2025)",
  "experiment_in_all_cases": "log2 ratio of Biotin-Ahx-Ub-VS probe labelling (fragment/DMSO); higher = less target engagement (more negative = stronger competition), active = hit call of the paper (q ≤ 0.05, log2 ratio ≤ -1)",
  "details_in_all_cases": "compound concentration: 200 uM; treatment time: 3 h",
  "key": {"[1]": {"biological_target": "T1, OTUD6B (UniProt Q8N6M0)", "T1 sequence (whole entry)": "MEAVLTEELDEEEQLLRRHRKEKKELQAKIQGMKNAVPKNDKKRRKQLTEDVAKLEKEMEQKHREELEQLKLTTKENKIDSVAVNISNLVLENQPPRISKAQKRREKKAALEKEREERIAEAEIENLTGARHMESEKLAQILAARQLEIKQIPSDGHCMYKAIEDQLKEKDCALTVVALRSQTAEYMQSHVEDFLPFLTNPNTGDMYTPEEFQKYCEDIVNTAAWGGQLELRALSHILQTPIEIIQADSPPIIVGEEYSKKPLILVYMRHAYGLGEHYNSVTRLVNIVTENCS", "procedure,_shortened": "(§1)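 Fragment (200 µM) or vehicle was incubated for 3 h with triplicate HEK293T lysate samples of 495 µg, which were then treated with Biotin-Ahx-Ub-VS at 0.5 µM final for 1 h. Labelled DUBs were enriched on NeutrAvidin, digested with LysC and trypsin, and analysed by diaPASEF LC-MS/MS. Values are average log2 fragment/vehicle ratios from an unpaired t-test on global-median-normalised Spectronaut label-free quantities, using proteins with ≥2 unique peptides.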"}, "[2]": {"biological_target": "T2, OTUD7B (UniProt Q6GQQ9)", "T2 sequence (whole entry)": "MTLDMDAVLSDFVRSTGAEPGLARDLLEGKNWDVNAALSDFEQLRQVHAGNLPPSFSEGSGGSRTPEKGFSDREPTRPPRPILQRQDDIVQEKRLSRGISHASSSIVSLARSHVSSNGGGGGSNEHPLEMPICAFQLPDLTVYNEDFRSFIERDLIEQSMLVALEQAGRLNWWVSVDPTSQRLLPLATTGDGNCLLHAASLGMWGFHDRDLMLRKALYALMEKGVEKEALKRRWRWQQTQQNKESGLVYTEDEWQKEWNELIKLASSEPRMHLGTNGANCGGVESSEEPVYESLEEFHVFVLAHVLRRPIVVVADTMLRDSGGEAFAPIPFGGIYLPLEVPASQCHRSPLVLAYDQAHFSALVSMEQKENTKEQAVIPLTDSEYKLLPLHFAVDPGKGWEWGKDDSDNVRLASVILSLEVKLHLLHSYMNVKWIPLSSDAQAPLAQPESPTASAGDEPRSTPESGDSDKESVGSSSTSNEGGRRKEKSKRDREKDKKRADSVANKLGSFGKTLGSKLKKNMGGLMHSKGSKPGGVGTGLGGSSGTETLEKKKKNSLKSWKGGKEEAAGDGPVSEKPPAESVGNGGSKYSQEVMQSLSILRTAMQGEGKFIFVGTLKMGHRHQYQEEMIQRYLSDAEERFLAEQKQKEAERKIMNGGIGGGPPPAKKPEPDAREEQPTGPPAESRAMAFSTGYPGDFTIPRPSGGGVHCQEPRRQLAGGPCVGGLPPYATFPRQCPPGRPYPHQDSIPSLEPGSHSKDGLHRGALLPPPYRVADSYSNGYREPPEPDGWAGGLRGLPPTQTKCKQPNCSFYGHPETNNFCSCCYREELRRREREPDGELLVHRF", "procedure,_shortened": "as §1"}, "[3]": {"biological_target": "PRPF8 (UniProt Q6P2Q9)", "procedure,_shortened": "as §1"}, "[4]": {"biological_target": "T3, PSMD7 (UniProt P51665)", "T3 sequence (whole entry)": "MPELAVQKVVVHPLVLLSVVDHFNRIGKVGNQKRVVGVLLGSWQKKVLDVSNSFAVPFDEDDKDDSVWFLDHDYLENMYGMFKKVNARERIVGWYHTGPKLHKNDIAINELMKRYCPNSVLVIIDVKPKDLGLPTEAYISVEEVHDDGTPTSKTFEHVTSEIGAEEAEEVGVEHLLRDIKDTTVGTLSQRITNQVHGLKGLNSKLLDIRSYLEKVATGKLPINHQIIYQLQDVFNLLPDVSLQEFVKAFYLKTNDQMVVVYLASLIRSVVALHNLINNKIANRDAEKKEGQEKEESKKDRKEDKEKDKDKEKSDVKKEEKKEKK", "procedure,_shortened": "as §1"}, "[5]": {"biological_target": "UCHL1 (UniProt P09936)", "sequence (P09936 whole entry, looked up)": "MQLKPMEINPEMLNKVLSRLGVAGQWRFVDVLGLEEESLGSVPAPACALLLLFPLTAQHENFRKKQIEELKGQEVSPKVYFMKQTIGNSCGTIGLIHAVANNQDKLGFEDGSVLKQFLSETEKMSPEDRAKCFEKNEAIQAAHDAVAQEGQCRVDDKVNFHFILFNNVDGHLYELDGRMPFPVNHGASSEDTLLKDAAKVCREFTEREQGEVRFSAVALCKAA", "procedure,_shortened": "as §1"}, "[6]": {"biological_target": "T4, UCHL3 (UniProt P15374)", "T4 sequence (whole entry)": "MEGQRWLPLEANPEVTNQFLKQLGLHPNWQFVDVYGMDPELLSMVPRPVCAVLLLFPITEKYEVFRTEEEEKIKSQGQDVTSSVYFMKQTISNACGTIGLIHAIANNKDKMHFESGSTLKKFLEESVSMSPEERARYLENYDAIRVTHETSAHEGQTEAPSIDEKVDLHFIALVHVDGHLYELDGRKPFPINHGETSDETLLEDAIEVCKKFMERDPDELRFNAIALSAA", "procedure,_shortened": "as §1"}, "[7]": {"biological_target": "T5, UCHL5 (UniProt Q9Y5K5)", "T5 sequence (whole entry)": "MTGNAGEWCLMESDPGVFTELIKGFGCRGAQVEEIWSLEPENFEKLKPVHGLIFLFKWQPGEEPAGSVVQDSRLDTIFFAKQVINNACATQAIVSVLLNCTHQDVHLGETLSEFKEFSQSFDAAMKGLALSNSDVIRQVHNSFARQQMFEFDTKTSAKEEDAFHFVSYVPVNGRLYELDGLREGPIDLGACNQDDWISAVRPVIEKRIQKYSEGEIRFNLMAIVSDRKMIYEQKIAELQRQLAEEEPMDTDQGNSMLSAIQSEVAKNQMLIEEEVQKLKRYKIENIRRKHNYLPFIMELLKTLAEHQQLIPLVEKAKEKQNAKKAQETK", "procedure,_shortened": "as §1"}, "[8]": {"biological_target": "USP10 (UniProt Q14694)", "sequence (Q14694 whole entry)": "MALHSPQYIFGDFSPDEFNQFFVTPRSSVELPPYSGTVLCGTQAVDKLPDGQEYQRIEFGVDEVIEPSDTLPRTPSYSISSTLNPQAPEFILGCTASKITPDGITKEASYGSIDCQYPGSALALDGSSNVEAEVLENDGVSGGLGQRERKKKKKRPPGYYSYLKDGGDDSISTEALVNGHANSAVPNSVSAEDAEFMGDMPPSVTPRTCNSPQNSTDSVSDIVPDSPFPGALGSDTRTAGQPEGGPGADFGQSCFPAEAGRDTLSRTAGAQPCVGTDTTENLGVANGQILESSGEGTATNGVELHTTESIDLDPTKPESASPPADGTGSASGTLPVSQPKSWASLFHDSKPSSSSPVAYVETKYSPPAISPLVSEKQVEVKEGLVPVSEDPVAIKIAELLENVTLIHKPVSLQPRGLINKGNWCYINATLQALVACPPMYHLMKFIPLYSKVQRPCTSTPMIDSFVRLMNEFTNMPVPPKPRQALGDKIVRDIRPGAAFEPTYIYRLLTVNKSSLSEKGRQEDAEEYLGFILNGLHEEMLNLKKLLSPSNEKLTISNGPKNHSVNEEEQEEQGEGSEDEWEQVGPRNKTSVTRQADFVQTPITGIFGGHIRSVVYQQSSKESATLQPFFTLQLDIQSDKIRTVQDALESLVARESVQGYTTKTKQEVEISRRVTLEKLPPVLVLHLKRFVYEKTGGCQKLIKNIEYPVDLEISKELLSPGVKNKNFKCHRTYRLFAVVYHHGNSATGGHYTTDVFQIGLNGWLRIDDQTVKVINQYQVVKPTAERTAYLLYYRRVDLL", "procedure,_shortened": "as §1"}, "[9]": {"biological_target": "T6, USP15 (UniProt Q9Y4E8)", "T6 sequence (whole entry)": "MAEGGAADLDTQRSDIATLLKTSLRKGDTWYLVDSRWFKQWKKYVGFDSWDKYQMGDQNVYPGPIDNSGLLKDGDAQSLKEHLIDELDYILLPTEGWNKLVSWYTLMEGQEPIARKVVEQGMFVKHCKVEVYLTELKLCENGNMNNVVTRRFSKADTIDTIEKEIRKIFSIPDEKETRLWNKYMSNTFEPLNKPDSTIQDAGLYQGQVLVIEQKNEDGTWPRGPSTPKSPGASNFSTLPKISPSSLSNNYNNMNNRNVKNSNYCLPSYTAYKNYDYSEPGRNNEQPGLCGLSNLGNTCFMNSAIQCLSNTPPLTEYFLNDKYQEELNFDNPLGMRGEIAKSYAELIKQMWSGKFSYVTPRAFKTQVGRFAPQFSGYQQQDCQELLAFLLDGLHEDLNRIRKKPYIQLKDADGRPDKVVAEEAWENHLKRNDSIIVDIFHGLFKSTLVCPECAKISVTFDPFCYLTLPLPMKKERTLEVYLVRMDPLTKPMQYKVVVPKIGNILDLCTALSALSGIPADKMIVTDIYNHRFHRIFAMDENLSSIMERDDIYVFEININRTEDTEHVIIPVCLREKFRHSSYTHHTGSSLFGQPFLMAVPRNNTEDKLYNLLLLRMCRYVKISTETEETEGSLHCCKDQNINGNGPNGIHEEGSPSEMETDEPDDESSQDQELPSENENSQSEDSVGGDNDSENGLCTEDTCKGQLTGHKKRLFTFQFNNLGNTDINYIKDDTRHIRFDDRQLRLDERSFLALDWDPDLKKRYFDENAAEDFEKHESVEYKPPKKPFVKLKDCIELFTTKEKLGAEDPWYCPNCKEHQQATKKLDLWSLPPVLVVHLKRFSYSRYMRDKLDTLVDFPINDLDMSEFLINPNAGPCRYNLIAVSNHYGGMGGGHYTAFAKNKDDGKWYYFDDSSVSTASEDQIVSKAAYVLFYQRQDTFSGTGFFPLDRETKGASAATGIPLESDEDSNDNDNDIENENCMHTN", "procedure,_shortened": "as §1"}, "[10]": {"biological_target": "USP16 (UniProt Q9Y5T5)", "sequence (Q9Y5T5 whole entry, looked up)": "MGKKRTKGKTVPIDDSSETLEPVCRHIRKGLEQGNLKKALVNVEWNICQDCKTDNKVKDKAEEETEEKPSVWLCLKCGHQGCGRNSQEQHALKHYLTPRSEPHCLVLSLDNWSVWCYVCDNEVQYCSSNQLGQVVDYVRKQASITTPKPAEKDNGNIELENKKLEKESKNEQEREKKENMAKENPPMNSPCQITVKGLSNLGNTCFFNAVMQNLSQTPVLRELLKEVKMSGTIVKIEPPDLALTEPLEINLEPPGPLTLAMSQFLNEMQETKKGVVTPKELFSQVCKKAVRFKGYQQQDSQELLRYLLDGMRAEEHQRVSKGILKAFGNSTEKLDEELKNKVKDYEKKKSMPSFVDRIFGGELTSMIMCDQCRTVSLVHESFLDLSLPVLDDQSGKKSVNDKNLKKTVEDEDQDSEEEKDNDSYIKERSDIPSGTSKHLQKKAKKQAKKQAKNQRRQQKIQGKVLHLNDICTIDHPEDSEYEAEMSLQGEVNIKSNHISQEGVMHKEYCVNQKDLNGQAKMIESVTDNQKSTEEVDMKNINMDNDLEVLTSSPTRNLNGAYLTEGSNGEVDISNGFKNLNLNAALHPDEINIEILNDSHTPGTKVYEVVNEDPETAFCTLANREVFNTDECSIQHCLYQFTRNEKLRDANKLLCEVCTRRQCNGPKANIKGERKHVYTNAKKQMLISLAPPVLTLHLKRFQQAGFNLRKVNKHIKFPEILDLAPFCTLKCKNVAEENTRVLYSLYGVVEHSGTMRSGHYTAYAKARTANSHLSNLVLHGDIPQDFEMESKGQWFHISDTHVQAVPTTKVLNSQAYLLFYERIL", "procedure,_shortened": "as §1"}},
  "note": "Values without a mark were called inactive.",
  "data": [
    {"smiles": "O=C(CCl)N1CCCC1c1ccsc1", "note": "(stereo not given)", "values": [
      {"measurement": "log2 ratio of Biotin-Ahx-Ub-VS probe labelling", "setting": "[1]", "value": -0.452},
      {"measurement": "log2 ratio of Biotin-Ahx-Ub-VS probe labelling", "setting": "[2]", "value": -0.521},
      {"measurement": "log2 ratio of Biotin-Ahx-Ub-VS probe labelling", "setting": "[3]", "value": 0.0505},
      {"measurement": "log2 ratio of Biotin-Ahx-Ub-VS probe labelling", "setting": "[4]", "value": -0.39},
      {"measurement": "log2 ratio of Biotin-Ahx-Ub-VS probe labelling", "setting": "[5]", "value": "-1.81 (active)"},
      {"measurement": "log2 ratio of Biotin-Ahx-Ub-VS probe labelling", "setting": "[6]", "value": -0.121},
      {"measurement": "log2 ratio of Biotin-Ahx-Ub-VS probe labelling", "setting": "[7]", "value": -0.228},
      {"measurement": "log2 ratio of Biotin-Ahx-Ub-VS probe labelling", "setting": "[8]", "value": -0.161},
      {"measurement": "log2 ratio of Biotin-Ahx-Ub-VS probe labelling", "setting": "[9]", "value": -0.548},
      {"measurement": "log2 ratio of Biotin-Ahx-Ub-VS probe labelling", "setting": "[10]", "value": -0.254}
    ]}
  ]
}
